Screens (PubChem)
NPR1 activator: GC-A stimulated cGMP production enhancers – HEK293 GC-A cells, cGMP TR-FRET, EC30 ANP, primary screen; Atrial natriuretic peptide receptor 1 (Homo sapiens), P16066; 0% at EC30 ANP, 100% saturating ANP; activation, % at 10 µM; 370,000 compounds, 0.14% hits; AID 1671463, 2021; in the data active = activation above about 40%
Target sequence (P16066 whole entry, looked up): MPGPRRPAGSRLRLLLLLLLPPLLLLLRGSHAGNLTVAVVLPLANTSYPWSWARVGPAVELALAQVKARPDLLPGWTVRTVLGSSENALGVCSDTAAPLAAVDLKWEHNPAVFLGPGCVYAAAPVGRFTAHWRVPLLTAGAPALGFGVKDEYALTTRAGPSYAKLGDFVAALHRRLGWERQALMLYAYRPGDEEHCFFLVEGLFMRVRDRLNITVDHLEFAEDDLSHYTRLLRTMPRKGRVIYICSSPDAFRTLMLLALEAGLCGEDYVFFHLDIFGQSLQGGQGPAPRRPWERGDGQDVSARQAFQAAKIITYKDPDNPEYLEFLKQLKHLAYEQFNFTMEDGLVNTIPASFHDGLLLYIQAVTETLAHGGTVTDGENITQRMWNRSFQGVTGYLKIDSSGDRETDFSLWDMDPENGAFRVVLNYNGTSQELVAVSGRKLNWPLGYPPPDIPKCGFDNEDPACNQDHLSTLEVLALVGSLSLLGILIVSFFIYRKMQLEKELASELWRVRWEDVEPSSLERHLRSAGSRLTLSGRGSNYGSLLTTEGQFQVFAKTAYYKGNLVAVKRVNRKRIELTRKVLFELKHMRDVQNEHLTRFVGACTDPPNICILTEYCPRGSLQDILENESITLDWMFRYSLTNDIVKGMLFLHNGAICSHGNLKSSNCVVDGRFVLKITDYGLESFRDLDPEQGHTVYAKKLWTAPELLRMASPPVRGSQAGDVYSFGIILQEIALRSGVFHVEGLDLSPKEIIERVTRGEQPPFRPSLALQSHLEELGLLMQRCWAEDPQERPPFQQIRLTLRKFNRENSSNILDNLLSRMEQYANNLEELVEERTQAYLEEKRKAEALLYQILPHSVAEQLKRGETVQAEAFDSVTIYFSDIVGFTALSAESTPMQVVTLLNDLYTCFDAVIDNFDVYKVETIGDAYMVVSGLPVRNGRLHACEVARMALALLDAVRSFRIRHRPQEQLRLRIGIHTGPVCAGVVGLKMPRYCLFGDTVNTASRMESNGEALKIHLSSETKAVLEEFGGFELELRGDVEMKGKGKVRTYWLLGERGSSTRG
HSF1 inh: HSF1 inhibitors in luciferase reporter cells, primary screen, cell-based, NIH3T3, luminescence | NIH3T3-HGL HSE-luciferase, MG132-induced, luminescence 8 h; active compounds read low | 300,000 compounds, 0.77% hits | activity change, negative = inhibition, % at 7.5 µM (by protocol) | AID 2098, 2009;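 active = more than half of replicate wells show activity change below -50%, luminescence cut by over half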;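 also: luciferase reports HSF-1 transcriptional activity via heat shock element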
Dyrk1A ADPGlo: rat Dyrk1A kinase inhibitors, primary screen, biochemical, single point, plate reader. 310,000 compounds, 0.43% hits. inhibition, % at 12.5 µM. AID 504441, 2011. Dual specificity tyrosine-phosphorylation-regulated kinase 1A (Rattus norvegicus), Q63470. ADP-Glo luminescence, NFATc1 peptide; in the data active = inhibition above about 50%
aDG glyco act: activators of alpha-DG glycosylation, primary screen, uHTS, Pro5-aDG cells, AlphaScreen. alpha-DG glycosylation AlphaScreen (IIH6); 0% Pro5, 100% B10-LARGE cell signal. activation, % at 10 µM. 360,000 compounds, 0.22% hits. AID 624168, 2012;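 active = activation of at least 8% versus controls, or a plate z-score of at least 8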;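 also: Pro5 are CHO cells carrying HIG-tagged alpha-DG that lacks glycosylation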
HSF-1 act: HSF-1 activators, primary screen, NIH3T3-HGL cells, MG132 stress, luminescence, single point; AID 504408, 2011; 300,000 compounds, 1.7% hits; activation, % at 9 µM; NIH3T3-HGL HSF-1 luciferase reporter, 8 h; 100% = twice DMSO control signal;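 active = mean replicate activation of at least 50% with a set share of replicates each reaching 50%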
GC-B act: human GC-B receptor activators, primary screen, HEK293 GC-B cells, cGMP TR-FRET, EC30 CNP; Atrial natriuretic peptide receptor 2 (Homo sapiens), P20594; 0% at EC30 CNP, 100% saturating CNP; activation, % at 10 µM; 370,000 compounds, 0.11% hits; AID 1920062, 2024;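 active = activation at 10 µM reaching about 35% in either raw or pattern-adjusted values, limit read from the data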
Of the large screens only hits and unclear results are named; the others gave an inactive call. In the library only some 2.5% were active in any assay of this set; here they are far more common.

COc1ccc(C/C(C)=N/NC(=S)Nc2ccccc2F)cc1	HSF1 inh -64 (no result: Dyrk1A ADPGlo)
O=c1[nH]c(CSc2ccccn2)nc2ccccc12	HSF-1 act 75.0
Cc1c(C(=O)Nc2ccccc2)sc2nc(-c3ccccc3)cn12	HSF-1 act 55
O=C(CC(Nc1ccccc1Cl)C(=O)OCC(=O)c1cccs1)c1ccccc1 (stereo unspecified)	HSF1 inh -58.2
Cc1cc(C)c2sc(NC(=O)c3ccc([N+](=O)[O-])o3)nc2c1	HSF-1 act 77.0
CC(=O)Nc1ccc(OC(=O)c2cc3cc(Br)cc(Br)c3oc2=O)cc1	none (no result: Dyrk1A ADPGlo, aDG glyco act)
COc1ccc(NC(=O)CN(c2ccccc2OC)S(=O)(=O)c2cccs2)cc1Cl	none (no result: HSF1 inh, HSF-1 act)
CCCCn1c(N)nc2ccccc21	HSF1 inh -71
COc1ccc(/C(C)=N/NC(=S)NCc2ccco2)cc1	HSF-1 act 73.4
CC(=O)Nc1ccc(S(=O)(=O)Nn2cnnc2)cc1	none
COc1ccc2c(c1)c(/C=N/Nc1nc3ccccc3[nH]1)c(C)n2C	HSF-1 act 206
O=C(CCc1ccc(S(=O)(=O)N2CCOCC2)cc1)N/N=C/c1cccc(O)c1	none
ClCc1nnc(-c2cc3c(s2)CCCC3)o1	NPR1 activator 54 (no result: Dyrk1A ADPGlo)
Cc1ccccc1OCC(=O)Nc1cc(S(=O)(=O)N2CCOCC2)ccc1N1CCCC1	none (no result: HSF1 inh, HSF-1 act)
COc1cccc(-c2nc(-c3ccccn3)no2)c1	none (no result: Dyrk1A ADPGlo, aDG glyco act)
CN1CCN(CC(O)COC(c2ccccc2)c2ccccc2)CC1 (stereo unspecified)	none
O=C(COC(=O)c1ccc(S(=O)(=O)NCc2ccco2)cc1)Nc1ccccc1OC(F)F	HSF-1 act 103
N#CC(=C1CCCC1)c1nc(-c2ccccc2O)cs1	none (no result: NPR1 activator, GC-B act)
CC(=O)N1c2ccc(S(=O)(=O)N(C)CC(=O)Nc3cccc(C)c3)cc2CC1C (stereo unspecified)	none
Cc1ccccc1Nc1nc(N)nc(COC(=O)c2ccccc2)n1	HSF-1 act 58
O=C1C=C(c2ccc(F)cc2OCc2ccccc2)C[C@@H](c2ccc3c(c2)OCO3)C1	GC-B act 39 (no result: HSF1 inh, Dyrk1A ADPGlo, HSF-1 act)
O=C(Nc1ccc(CN2CCOCC2)cc1)c1cc(Br)ccc1Cl	none
CCOC(=O)CN1C=C(c2ccc3ccccc3n2)C(C[N+](=O)[O-])c2ccccc21 (stereo unspecified)	HSF-1 act 94 (no result: NPR1 activator, GC-B act)
Cc1ccc(C(=O)Nc2cc3ccccc3oc2=O)cc1	HSF1 inh -72
O=C(Nc1ccc(Cl)c(Cl)c1)Nc1ccccc1C(=O)O	HSF-1 act 68
CCOC(=O)N1CCC(N2C(=O)c3ccccc3C2Nc2ccc3c(c2)OCCO3)CC1 (stereo unspecified)	HSF1 inh -69
Cc1cc(NC(=O)CN(C)S(=O)(=O)c2ccc(-c3ccc(=O)[nH]n3)s2)ccc1Br	none
Fc1ccc(CN2CCN(c3ncnc4scc(-c5ccccc5)c34)CC2)cc1	HSF-1 act 84.0
Cc1cccc(OCC(=O)Nc2ccc(C(=O)NCC(C)C)cc2)c1	none
COCCSc1ccccc1C(=O)Nc1cc(C)cc(C)c1	none
CCOC(=O)C1CCN(c2c(Nc3ccc4c(c3)OCCO4)c(=O)c2=O)CC1	HSF1 inh -54
CCCS(=O)(=O)N1CCCC(C(=O)NCCCN(CC)c2cccc(C)c2)C1 (stereo unspecified)	HSF-1 act 56
Cc1ccccc1OCc1nnc(SCC(=O)Nc2ccc3c(c2)oc2ccccc23)n1C	none
O=[N+]([O-])c1ccc(O)c2cccnc12	none
Cc1oc(C(C)(C)C)cc1-c1cc(NC(=O)c2ccc([N+](=O)[O-])cc2)n[nH]1	NPR1 activator 44, GC-B act 57
O=C(O)c1cccc(N/N=C/c2cccs2)c1	HSF1 inh -58
CN=C1S/C(=C\c2ccc(O)c(OC)c2)C(=O)N1C	none (no result: Dyrk1A ADPGlo)
COC(=O)C(=Cc1ccc(OCc2ccc([N+](=O)[O-])cc2)c(OC)c1)C(=O)OC	HSF-1 act 278
Cc1ncc([N+](=O)[O-])n1CC(=O)Nc1ccc(F)cc1	HSF1 inh -74
O=C1OCCC1Sc1nnc(-c2ccc(Br)cc2)o1 (stereo unspecified)	NPR1 activator 66
COc1ccc(NC(=O)Nc2ccccc2F)c([N+](=O)[O-])c1	none (no result: HSF1 inh, HSF-1 act)
CN(C1CCCCC1)S(=O)(=O)c1ccc(S(=O)(=O)N2CCN(CCC#N)CC2)cc1	none
CCc1ccc(/C=N/NC(=O)Cc2cccn2C)cc1	none (no result: Dyrk1A ADPGlo)
CCOC(=O)[C@]12CCCC=C1N(CCc1ccc(OC)c(OC)c1)C(=O)[C@H](CC(=O)NCCCCc1ccccc1)C2	none (no result: HSF1 inh, Dyrk1A ADPGlo, HSF-1 act)
COc1ccc(CCNC(=O)c2ccc(-c3cccc([N+](=O)[O-])c3)o2)cc1OC	none
CC(=O)N(C)c1ccc(N=Nc2c(C)[nH]n(C(N)=S)c2=O)cc1	HSF-1 act 53
CS(=O)(=O)N1CCN(c2ccc(NC(=O)c3ccc(-c4ccc(Cl)cc4)o3)cc2)CC1	none
COC(=O)[C@]12C[C@H](CC(=O)NCc3cccc4ccccc34)C(=O)N(Cc3ccc(Cl)cc3Cl)C1=C[C@H](C(C)(C)C)O[C@@H]2C	none (no result: HSF1 inh, Dyrk1A ADPGlo, aDG glyco act, HSF-1 act)
COc1ccccc1C(=O)NCC(=O)OCC(=O)c1cccc2ccccc12	HSF-1 act 60.3
Cc1c(NC(=O)C2CC(c3ccc(F)cc3)=NO2)c(=O)n(-c2ccccc2)n1C (stereo unspecified)	HSF1 inh -84
Cc1nn(-c2ccc(F)cc2)c(Cl)c1C(=O)OC(C)C(=O)N(C)C1CCCCC1 (stereo unspecified)	none (no result: HSF1 inh, Dyrk1A ADPGlo, HSF-1 act)
CCc1nc(SCC(=O)c2ccc(Cl)s2)c2oc3ccccc3c2n1	HSF-1 act 84 (no result: NPR1 activator, GC-B act)
C#CCSc1nnc(-c2ccc(C)cc2)o1	HSF-1 act 61
COc1cccc(CNc2ncnc3ccc(-c4c(C)noc4C)cc23)c1	NPR1 activator 51, GC-B act 56 (no result: HSF1 inh, HSF-1 act)
Cc1ccc2[nH]c(=O)c(CN(C(=O)c3cccc([N+](=O)[O-])c3)C(C)(C)C)cc2c1	none
C=CCN(C(=O)c1csnn1)C(C(=O)NC1CCCCC1)c1ccc(Cl)cc1 (stereo unspecified)	none
CCCc1cc(=O)[nH]c(SCC(=O)Nc2c(C)n(C)n(-c3ccccc3)c2=O)n1	none (no result: HSF1 inh, Dyrk1A ADPGlo, HSF-1 act)
COc1cc(OC)c(NC2=CC(=O)C(=O)c3ccccc32)cc1Cl	none
CCCCOc1ncnc2c1[nH]c1ccc(F)cc12	aDG glyco act 6.5
